Compound activity deposited in PubChem by National Center for Advancing Translational Sciences (NCATS).
An excerpt weighted towards active compounds, which were near 0.62% of everything screened.
ASM inhibitor = blocks human secretory acid sphingomyelinase; Potency, µM (series often up to 57.5 µM), without a hit: top-dose activity change, negative = inhibition, usual class: inhibitors; 0.006% of 340,000 active; placental ASM, HMU-PC fluorogenic substrate, 60 min; P17405; AID 504937; active = well fitted inhibition curve with a large enough effect; inconclusive = small, poorly fitted or top-dose-only effect; inactive = no such curve, though single readings can be large or run the other way
Target sequence (P17405 47-631 limits assumed): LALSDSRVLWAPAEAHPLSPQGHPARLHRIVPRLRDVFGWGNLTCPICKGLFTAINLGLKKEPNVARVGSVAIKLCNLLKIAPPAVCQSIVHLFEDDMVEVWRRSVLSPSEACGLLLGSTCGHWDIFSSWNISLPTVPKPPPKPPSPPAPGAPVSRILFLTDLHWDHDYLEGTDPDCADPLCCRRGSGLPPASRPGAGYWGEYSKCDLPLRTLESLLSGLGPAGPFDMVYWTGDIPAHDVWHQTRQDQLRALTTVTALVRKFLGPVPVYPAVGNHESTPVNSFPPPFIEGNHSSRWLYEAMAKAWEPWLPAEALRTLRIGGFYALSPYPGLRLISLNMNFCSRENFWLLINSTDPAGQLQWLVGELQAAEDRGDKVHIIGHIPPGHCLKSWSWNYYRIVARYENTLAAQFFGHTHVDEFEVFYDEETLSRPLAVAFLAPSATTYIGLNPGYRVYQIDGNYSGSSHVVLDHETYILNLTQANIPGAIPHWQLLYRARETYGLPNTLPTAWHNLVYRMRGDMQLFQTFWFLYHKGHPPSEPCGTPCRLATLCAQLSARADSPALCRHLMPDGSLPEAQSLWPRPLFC
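Human placenta-derived ASM enzyme was preincubated with compound for 10 minutes at room temperature, then given fluorogenic substrate HMU-PC0 (9 uM final) for 60 minutes at 37 °C; a pH 10 stop preceded fluorescence reading at Ex 386/Em 447 nm.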
gsp antagonist = gsp mutant antagonism. gsp-mutant cells, cAMP HTRF, 30 min. Potency, µM (highest dose often 76.9 µM), for the others: top-dose activity change, negative = inhibition, usual class: inhibitors. 0.4% of 340,000 active; calls by dose curve; cell line not stated here;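 also: intracellular cAMP measured with PDE inhibitor Ro 20-1724 present during compound exposure; % is scaled to controls: 0 for no effect and ±100 for the full control effect; nearly all actives have a fitted effect of over 65% in size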
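Measurement of cellular cAMP by homogeneous time-resolved fluorescence following a 30 min compound exposure at 37C. The PDE inhibitor […] was present throughout; the assay buffer was DPBS with 0.05% BSA and 0.005% Tween 20.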
MBNL1-CUG inh = MBNL1-poly(CUG) RNA binding inhibition; Q9NR56; TR-FRET MBNL1-His/biotin-(CUG)12 binding, 665/545 ratio; Potency, µM (top dose mostly 57.5 µM), for inactives: at the highest dose activity change, negative = inhibition, most hits filed as inhibitors; 0.036% of 280,000 active; active = well fitted inhibition curve with a large enough effect in the signal ratio, with a control signal flat, not every such curve was filed as active; inconclusive = small, poorly fitted or top-dose-only effect, or effect the other way, or a change in a side signal; inactive = no such curve, though single readings can be large or run the other way; the % refers to the signal ratio; also: % is scaled to controls: 0 for no effect and ±100 for the full control effect
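TR-FRET between His-tagged MBNL1 and biotin-(CUG)12 RNA, detected with Tb anti-His antibody (0.055 ng/ul) and streptavidin-XL665 (5 nM), 60 min at room temperature. Compounds titrated 92 nM to 58 uM; 665/545 nm ratio normalized to buffer and complex controls.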
gsp agonist = gsp mutant agonism. gsp mutant cells, cAMP HTRF, 30 min. Potency, µM (top dose mostly 76.9 µM), inactives show top-dose activation (cAMP increase), hits mostly activators. 0.13% of 340,000 active. AID 624287; active = well fitted activation curve with a large enough effect; inconclusive = small, poorly fitted or top-dose-only effect, or another doubt; inactive = no such curve, though single readings can be large or run the other way; cell line not stated here;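 also: phosphodiesterase inhibitor Ro 20-1724 added with compounds to block cAMP breakdown; nearly all actives have a fitted effect of over 60% in size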
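Cells stably selected in G418 were plated at 2000/well, grown 16-24 hr, then given compounds in DMSO with the PDE inhibitor […] (300 uM solution added) for 30 min at 37C; cAMP was read by HTRF.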
BCR signal inh = chronic active BCR signaling inhibition; ABC-DLBCL IkBa-CBG/CBR reporter, luminescence ratio, 4 h; AID 493014; 0.05% of 340,000 active; Potency, µM (series often up to 46.1 µM), for inactives: at the highest dose activity change, negative = inhibition, most hits filed as inhibitors; active = well fitted inhibition curve with a large enough effect in the signal ratio, with a control signal flat, not every such curve was filed as active; inconclusive = small, poorly fitted or top-dose-only effect, or effect the other way, or a change in a side signal; the % refers to the signal ratio;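 also: plate controls were basal doxycycline-induced cells for no effect and cells given 10 µM MG132 for full effect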
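Cell line TMD8 (human ABC DLBCL), stably expressing tet-inducible CBG68-IkBa fusion and CBR; IMDM/0.5% FBS; cpd up to 46 uM; dox induction, 4 h, 37C/5% CO2; dual luminescence; green/red ratio; MG132 control.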
* hit, by the source's call; u = inconclusive; x = no result shown; [ ] = another dose, or the depositor's remark. Potency is read from the fitted curve at half-maximal effect.

SMILES	ASM inhibitor	gsp antagonist	MBNL1-CUG inh	gsp agonist	BCR signal inh
O=C(N/N=C/c1sc(N2CCOCC2)nc1-c1ccccc1)c1ccccc1O	13%	40µM*	x	9%	u
COc1ccc(NC(=O)C2=CC(c3ccc(C)cc3)=NS(=O)(=O)N2C)cc1OC	-11%	-25%	u	-33%	-1%
Cc1cc(C(=O)OCC(=O)c2ccc(Br)s2)no1	0%	26%	82%	35µM*	4%
CCc1ccc(Nc2n[n+](-c3ccccc3)c(-c3c(Cl)cccc3Cl)s2)cc1	-25%	32µM*	6%	x	u
Cc1ccc(C(=O)N2CCC3(CC2)Oc2ccc(F)cc2C(=O)C32CC(c3cccnc3)=NO2)s1 (stereo not given)	-2%	35µM*	-2%	x	-1%
CNS(=O)(=O)c1ccc(OC)c(-c2nnc3c4ccccc4c(C)nn23)c1	-3%	12%	-5%	16µM*	u
COCCNC(=O)c1cn(C)c2ccc(S(=O)(=O)N(C)C3CCCCC3)cc2c1=O	-4%	11µM*	-2%	-15%	13%
Cc1nnc(NC(=O)CCCCCN2C(=O)C3C4C=CC(C4)C3C2=O)s1 (stereo not given)	3%	50µM*	-3%	-119%	-1%
Cc1nnc(NC(=O)CSc2cn(Cc3ccccc3)c3ccccc23)s1	-3%	-13%	10%	16µM*	24%
COc1ccccc1OCCCc1c(C)n[nH]c1C	-2%	-1%	-15%	0%	-19%
Cc1sc2nc(SCc3ccc(C(=O)O)cc3)n(Cc3ccco3)c(=O)c2c1C	0%	25µM*	-1%	-9%[15.4 µM]	u
CCc1cccc(NC(=O)CCCCCC2NC(=O)NC2C)c1 (stereo not given)	-1%	13%	0.1µM*	-3%[15.4 µM]	6%
O=C(OCCN1C(=O)c2ccccc2C1=O)c1cc(S(=O)(=O)N2CCOCC2)ccc1Cl	-2%	1%	12%	-43%	0%
CCOC(=O)c1ccc(NC(=O)c2ccc3c(c2)C(=O)N(CC2CCCO2)C3=O)cc1 (stereo not given)	-6%	32µM*	u	-19%	-3%
CC1NC(=O)NC1CCCCCC(=O)Nc1ccc(F)c(Cl)c1 (stereo not given)	2%	-5%	x	-5%[15.4 µM]	0%
CC(C)C(=O)N1CCC2(CC1)Oc1ccc(F)cc1C(=O)C21CC(c2cccnc2)=NO1 (stereo not given)	x	x	8%	x	-6%
COc1ccccc1NS(=O)(=O)c1cccc(NC(=O)Nc2cccc(Cl)c2)c1	-20%	32µM*	u	-12%	u
COc1cc(/C=N/NC(=O)c2nnn(-c3nonc3N)c2C(C)C)ccc1OCc1ccccc1	-26%	25µM*	2%	-7%	20%
COc1ccc(NC(=O)NCc2cccnc2)cc1	6%	u	-7%	u	0%
Cc1c(C(=O)N(CCc2ccccc2)Cc2ccccc2)cccc1[N+](=O)[O-]	1%	-22%	2%	-8%	u
O=c1[nH]ncc2c3ccccc3n(Cc3cccc(Cl)c3)c12	32µM*	6%	48%	-21%[15.4 µM]	-4%
CC(=O)Nc1ccc(Nc2nnc(-c3ccc(C)c(S(N)(=O)=O)c3)c3ccccc23)cc1	-5%	-1%	16%	-29%[15.4 µM]	6%
CCCC(=O)OCCNc1cc(Sc2nccn2C)c2nonc2c1[N+](=O)[O-]	-3%	-19%	u	-10%	2.9µM*
CCN(CC)c1c([N+](=O)[O-])c(=O)n(C)c2ccccc12	0%	-8%	u	-9%[15.4 µM]	u
N#Cc1c(-c2ccccc2)nc(SCC(=O)N(c2ccccc2)c2ccccc2)[nH]c1=O	1%	0%	u	20%	u
SMILES	ASM inhibitor	gsp antagonist	MBNL1-CUG inh	gsp agonist	BCR signal inh
CCn1c(SCCN2CCOCC2)nc2c1c(=O)n(C)c(=O)n2C	-1%	0%	-3%	29%[15.4 µM]	7%
c1ccc(CN2CCN(c3ncnc4c3[nH]c3ccccc34)CC2)cc1	3%	32µM*	-5%	-31%	-6%
CCOC(=O)c1sc2nc(C)[nH]c(=S)c2c1C	-1%	3%	u	13µM*	u
O=C(OCN1C(=O)c2ccccc2C1=O)c1cc(S(=O)(=O)N2CCOCC2)ccc1F	5%	-1%	x	3.2µM*	4%
NC(=O)C1CCN(c2oc(-c3cccs3)nc2S(=O)(=O)c2ccc(Br)cc2)CC1	-3%	-7%	x	15%	1%
C=CCNC(=S)Nc1sc2c(c1C(=O)OCC)CC(C)(CC)OC2 (stereo not given)	3%	7.9µM*	x	-2%[15.4 µM]	-4%
CCN(CC(=O)Nc1ccccc1C(F)(F)F)C(=O)CCS(=O)(=O)c1ccc(C)cc1	1%	0%	x	-63%	10%
CC(CNC(=O)c1cc(COc2ccc3ncccc3c2)on1)c1ccccc1 (stereo not given)	-7%	32µM*	3%	-2%	u
C=CCn1c(SCc2ccccc2C#N)nnc1-c1cc(Br)ccc1O	-2%	35µM*	0%	-2%	6%
Cc1ccc2cc(/C=C(\C#N)C(N)=O)c(N3CCCCC3)nc2c1	-9%	-14%	u	u	1%
Cc1onc(-c2ccccc2)c1C(=O)N1CCN(Cc2ccccc2)CC1	x	3%	-8%	-5%[15.4 µM]	-5%
CC(=O)c1ccc(-n2c(CCC(=O)O)ccc2-c2ccc(Br)cc2)cc1	0%	0.89µM*	4%	u	6%
COc1ccc(/C=N/NC(=O)c2ccccc2NC(=O)c2ccco2)c(OC)c1	-1%	-16%	-5%	-39%[15.4 µM]	u
CCCCCOC(=O)C1=C(C)N(C)C(=O)NC1c1cc(Br)c(O)c(OC)c1 (stereo not given)	-4%	7.1µM*	-3%	4%	-5%
O=C(Cc1ccc(-n2c(=O)c3ccccc3n(Cc3ccc(F)cc3)c2=O)cc1)NCC1CCCO1 (stereo not given)	-3%	7%	x	u	8.2µM*
